# Experimental data published in ChEMBL document CHEMBL1961873, “Compounds: GSK PKIS; Assays: Nanosyn kinase panel” (2012).
# Experiments:
# [1] = molecular target: Tyrosine-protein kinase Fyn (Homo sapiens) (UniProt P06241); settings: at 1 µM
# [2] = molecular target: Tyrosine-protein kinase HCK (Homo sapiens) (UniProt P08631); settings: at 0.1 µM
# [3] = molecular target: Tyrosine-protein kinase HCK (Homo sapiens) (UniProt P08631); settings: at 1 µM
# [4] = molecular target: Insulin-like growth factor 1 receptor (Homo sapiens) (UniProt P08069); settings: at 0.1 µM
# [5] = molecular target: Insulin-like growth factor 1 receptor (Homo sapiens) (UniProt P08069); settings: at 1 µM
# [6] = molecular target: Insulin receptor (Homo sapiens) (UniProt P06213); settings: at 0.1 µM
# [7] = molecular target: Insulin receptor (Homo sapiens) (UniProt P06213); settings: at 1 µM
# [8] = molecular target: Insulin receptor-related protein (Homo sapiens) (UniProt P14616); settings: at 0.1 µM
# [9] = molecular target: Insulin receptor-related protein (Homo sapiens) (UniProt P14616); settings: at 1 µM
# [10] = molecular target: T1, Tyrosine-protein kinase ITK/TSK (Homo sapiens) (UniProt Q08881); settings: at 0.1 µM
# T1 sequence (whole entry): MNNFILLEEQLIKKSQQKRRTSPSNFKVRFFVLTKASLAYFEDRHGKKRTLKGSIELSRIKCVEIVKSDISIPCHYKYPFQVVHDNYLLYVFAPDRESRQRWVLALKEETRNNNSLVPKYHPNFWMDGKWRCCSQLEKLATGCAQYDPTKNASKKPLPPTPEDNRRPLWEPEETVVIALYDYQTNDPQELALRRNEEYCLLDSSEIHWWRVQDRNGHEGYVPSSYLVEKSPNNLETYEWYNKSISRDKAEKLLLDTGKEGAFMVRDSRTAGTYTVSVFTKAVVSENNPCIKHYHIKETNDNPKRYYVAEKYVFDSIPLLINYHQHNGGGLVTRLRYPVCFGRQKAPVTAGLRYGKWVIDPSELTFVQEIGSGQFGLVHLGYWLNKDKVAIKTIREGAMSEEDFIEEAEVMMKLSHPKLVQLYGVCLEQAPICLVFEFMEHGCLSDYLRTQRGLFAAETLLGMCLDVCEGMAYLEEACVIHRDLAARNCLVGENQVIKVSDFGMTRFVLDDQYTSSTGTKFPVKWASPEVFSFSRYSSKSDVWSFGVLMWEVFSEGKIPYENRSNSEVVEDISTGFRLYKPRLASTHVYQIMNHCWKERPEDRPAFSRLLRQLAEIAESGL
# [11] = molecular target: T1, Tyrosine-protein kinase ITK/TSK (Homo sapiens); settings: at 1 µM
# [12] = molecular target: Tyrosine-protein kinase JAK1 (Homo sapiens) (UniProt P23458); settings: at 0.1 µM
# [13] = molecular target: Tyrosine-protein kinase JAK1 (Homo sapiens) (UniProt P23458); settings: at 1 µM
# [14] = molecular target: Tyrosine-protein kinase JAK2 (Homo sapiens) (UniProt O60674); settings: at 0.1 µM
# [15] = molecular target: Tyrosine-protein kinase JAK2 (Homo sapiens) (UniProt O60674); settings: at 1 µM
# [16] = molecular target: T2, Tyrosine-protein kinase JAK3 (Homo sapiens) (UniProt P52333); settings: at 0.1 µM
# T2 sequence (whole entry): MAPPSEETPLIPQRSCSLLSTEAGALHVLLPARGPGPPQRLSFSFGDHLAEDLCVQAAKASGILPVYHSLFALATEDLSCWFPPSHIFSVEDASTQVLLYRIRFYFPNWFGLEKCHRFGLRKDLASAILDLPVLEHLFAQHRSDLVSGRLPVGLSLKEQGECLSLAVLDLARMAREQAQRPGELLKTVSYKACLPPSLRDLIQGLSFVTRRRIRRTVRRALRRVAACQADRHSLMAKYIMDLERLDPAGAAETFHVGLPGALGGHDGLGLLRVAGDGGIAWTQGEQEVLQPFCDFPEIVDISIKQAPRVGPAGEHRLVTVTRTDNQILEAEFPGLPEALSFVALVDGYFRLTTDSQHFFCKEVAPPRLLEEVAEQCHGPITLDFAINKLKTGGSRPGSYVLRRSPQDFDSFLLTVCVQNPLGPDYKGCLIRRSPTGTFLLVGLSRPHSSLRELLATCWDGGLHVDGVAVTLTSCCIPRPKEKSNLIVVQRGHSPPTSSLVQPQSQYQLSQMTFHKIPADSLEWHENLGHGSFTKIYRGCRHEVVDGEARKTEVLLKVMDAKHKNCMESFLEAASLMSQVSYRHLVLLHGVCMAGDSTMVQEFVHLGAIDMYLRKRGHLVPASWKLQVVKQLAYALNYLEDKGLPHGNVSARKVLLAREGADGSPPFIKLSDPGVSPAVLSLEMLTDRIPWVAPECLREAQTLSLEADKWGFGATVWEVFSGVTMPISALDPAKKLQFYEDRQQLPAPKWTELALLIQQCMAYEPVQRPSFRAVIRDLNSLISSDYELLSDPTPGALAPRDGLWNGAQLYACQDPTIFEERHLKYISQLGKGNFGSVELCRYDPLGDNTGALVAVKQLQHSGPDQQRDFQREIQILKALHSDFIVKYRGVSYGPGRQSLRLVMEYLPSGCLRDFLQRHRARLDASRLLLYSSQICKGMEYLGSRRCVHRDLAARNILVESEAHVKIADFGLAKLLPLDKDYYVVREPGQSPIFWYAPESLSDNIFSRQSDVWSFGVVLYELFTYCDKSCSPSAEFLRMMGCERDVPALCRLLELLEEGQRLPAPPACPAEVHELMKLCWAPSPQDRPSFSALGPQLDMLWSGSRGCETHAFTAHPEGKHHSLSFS
# [17] = molecular target: T2, Tyrosine-protein kinase JAK3 (Homo sapiens); settings: at 1 µM
# [18] = molecular target: Vascular endothelial growth factor receptor 2 (Homo sapiens) (UniProt P35968); settings: at 0.1 µM
# [19] = molecular target: Vascular endothelial growth factor receptor 2 (Homo sapiens) (UniProt P35968); settings: at 1 µM
# [20] = molecular target: Mast/stem cell growth factor receptor Kit (Homo sapiens) (UniProt P10721); settings: at 0.1 µM;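 also: values are mean inhibition of KIT, from the GSK PKIS dataset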
# Sequence of Mast/stem cell growth factor receptor Kit (Homo sapiens) (P10721 whole entry): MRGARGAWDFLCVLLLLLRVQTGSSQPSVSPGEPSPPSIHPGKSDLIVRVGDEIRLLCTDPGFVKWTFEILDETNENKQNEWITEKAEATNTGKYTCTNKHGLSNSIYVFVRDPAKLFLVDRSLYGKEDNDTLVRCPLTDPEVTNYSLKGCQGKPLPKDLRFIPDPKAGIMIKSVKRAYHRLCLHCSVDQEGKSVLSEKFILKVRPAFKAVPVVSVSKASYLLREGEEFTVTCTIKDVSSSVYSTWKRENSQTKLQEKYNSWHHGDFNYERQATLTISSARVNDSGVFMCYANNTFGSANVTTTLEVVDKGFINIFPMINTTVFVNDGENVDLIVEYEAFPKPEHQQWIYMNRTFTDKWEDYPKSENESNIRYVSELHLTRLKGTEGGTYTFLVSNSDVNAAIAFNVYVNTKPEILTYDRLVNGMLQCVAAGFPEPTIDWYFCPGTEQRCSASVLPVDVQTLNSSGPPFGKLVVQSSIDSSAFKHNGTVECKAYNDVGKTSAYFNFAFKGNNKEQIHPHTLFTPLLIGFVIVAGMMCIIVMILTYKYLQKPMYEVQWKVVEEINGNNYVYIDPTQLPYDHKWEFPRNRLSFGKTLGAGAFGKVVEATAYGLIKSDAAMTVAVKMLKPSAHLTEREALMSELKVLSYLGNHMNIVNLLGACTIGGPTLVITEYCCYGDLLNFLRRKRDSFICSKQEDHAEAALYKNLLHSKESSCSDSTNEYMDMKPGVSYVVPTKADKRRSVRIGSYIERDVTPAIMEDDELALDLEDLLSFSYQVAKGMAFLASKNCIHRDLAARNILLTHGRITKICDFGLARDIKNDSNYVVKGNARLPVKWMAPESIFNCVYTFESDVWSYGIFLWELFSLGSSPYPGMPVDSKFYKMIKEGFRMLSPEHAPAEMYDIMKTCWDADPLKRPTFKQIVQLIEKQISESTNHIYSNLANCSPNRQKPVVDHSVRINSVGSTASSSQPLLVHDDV
# Sequence of Insulin receptor-related protein (Homo sapiens) (P14616 27-742 limits assumed): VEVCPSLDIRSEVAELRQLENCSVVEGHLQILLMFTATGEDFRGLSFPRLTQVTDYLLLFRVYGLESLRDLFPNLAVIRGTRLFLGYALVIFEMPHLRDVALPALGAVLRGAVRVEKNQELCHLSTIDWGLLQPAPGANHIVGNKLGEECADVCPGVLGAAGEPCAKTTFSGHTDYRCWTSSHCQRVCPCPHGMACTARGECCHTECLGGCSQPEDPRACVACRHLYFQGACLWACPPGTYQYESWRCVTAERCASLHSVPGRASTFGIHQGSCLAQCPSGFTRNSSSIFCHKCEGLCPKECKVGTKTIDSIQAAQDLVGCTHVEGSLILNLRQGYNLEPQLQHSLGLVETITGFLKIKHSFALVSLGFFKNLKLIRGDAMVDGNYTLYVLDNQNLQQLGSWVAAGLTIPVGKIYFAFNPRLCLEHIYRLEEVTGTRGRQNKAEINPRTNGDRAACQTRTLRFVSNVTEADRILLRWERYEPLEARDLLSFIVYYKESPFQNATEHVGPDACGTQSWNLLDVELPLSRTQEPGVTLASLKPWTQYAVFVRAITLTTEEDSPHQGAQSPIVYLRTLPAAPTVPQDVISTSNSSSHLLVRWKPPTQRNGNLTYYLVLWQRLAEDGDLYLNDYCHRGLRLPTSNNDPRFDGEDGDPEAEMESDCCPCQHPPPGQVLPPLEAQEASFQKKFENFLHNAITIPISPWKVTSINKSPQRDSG
# Sequence of Insulin receptor-related protein (Homo sapiens) (P14616 747-1297 limits assumed): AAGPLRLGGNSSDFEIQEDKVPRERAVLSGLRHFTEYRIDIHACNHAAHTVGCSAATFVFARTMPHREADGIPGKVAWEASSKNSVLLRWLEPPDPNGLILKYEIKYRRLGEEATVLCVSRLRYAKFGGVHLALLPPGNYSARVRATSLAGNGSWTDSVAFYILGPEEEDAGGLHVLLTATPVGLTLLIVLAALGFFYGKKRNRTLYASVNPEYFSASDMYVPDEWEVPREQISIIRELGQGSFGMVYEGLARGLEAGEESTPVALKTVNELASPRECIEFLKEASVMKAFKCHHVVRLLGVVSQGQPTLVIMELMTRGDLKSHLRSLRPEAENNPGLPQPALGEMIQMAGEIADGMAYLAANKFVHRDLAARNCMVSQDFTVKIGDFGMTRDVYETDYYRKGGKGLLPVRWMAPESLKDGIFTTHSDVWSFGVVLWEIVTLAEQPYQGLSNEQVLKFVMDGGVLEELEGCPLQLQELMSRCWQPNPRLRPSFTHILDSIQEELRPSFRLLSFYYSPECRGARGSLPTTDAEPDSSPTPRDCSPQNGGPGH
# Sequence of Tyrosine-protein kinase Fyn (Homo sapiens) (P06241 2-537 limits assumed): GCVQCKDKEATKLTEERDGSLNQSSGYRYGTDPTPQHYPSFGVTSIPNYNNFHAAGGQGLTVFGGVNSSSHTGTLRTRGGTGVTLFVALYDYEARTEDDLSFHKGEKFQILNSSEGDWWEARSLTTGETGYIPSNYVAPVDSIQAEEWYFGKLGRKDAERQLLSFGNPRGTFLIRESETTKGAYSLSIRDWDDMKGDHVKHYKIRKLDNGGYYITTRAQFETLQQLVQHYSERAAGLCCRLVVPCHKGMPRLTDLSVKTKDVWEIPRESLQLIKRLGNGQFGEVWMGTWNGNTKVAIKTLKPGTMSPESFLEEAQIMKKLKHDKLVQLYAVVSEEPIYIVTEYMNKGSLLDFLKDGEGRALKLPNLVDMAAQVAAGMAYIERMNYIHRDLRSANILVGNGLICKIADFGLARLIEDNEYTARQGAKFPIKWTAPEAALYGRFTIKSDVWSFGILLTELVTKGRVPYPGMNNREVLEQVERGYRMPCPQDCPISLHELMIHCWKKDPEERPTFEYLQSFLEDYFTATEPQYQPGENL
# Sequence of Tyrosine-protein kinase JAK1 (Homo sapiens) (P23458 whole entry): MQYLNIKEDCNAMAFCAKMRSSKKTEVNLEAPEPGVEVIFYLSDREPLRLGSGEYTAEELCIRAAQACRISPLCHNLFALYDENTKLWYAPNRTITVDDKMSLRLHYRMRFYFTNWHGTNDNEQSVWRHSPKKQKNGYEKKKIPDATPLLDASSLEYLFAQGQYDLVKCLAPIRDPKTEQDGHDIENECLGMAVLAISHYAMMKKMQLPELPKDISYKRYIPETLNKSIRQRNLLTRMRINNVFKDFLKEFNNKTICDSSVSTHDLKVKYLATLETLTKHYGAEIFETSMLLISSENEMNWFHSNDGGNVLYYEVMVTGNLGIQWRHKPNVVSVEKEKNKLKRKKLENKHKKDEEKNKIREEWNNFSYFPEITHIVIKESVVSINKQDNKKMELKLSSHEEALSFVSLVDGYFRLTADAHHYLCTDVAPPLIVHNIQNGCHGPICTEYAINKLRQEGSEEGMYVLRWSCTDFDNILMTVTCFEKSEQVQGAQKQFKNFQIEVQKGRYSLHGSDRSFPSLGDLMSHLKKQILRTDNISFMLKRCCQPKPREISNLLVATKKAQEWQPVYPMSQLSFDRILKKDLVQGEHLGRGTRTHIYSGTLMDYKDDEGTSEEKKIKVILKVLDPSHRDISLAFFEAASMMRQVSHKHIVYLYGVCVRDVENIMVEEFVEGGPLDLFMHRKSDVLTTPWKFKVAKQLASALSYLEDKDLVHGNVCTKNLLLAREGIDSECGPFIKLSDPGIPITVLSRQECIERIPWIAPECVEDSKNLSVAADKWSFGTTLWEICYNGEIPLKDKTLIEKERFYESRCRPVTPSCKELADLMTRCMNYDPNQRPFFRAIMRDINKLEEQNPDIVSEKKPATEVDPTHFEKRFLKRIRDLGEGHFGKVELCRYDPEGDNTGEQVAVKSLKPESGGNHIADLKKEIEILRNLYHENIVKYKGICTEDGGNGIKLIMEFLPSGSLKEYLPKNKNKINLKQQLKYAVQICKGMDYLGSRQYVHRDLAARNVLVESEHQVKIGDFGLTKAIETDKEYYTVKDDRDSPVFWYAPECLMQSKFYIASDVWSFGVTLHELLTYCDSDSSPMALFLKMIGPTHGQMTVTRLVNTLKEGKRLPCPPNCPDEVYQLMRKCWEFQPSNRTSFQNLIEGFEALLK
# Sequence of Tyrosine-protein kinase JAK2 (Homo sapiens) (O60674 whole entry): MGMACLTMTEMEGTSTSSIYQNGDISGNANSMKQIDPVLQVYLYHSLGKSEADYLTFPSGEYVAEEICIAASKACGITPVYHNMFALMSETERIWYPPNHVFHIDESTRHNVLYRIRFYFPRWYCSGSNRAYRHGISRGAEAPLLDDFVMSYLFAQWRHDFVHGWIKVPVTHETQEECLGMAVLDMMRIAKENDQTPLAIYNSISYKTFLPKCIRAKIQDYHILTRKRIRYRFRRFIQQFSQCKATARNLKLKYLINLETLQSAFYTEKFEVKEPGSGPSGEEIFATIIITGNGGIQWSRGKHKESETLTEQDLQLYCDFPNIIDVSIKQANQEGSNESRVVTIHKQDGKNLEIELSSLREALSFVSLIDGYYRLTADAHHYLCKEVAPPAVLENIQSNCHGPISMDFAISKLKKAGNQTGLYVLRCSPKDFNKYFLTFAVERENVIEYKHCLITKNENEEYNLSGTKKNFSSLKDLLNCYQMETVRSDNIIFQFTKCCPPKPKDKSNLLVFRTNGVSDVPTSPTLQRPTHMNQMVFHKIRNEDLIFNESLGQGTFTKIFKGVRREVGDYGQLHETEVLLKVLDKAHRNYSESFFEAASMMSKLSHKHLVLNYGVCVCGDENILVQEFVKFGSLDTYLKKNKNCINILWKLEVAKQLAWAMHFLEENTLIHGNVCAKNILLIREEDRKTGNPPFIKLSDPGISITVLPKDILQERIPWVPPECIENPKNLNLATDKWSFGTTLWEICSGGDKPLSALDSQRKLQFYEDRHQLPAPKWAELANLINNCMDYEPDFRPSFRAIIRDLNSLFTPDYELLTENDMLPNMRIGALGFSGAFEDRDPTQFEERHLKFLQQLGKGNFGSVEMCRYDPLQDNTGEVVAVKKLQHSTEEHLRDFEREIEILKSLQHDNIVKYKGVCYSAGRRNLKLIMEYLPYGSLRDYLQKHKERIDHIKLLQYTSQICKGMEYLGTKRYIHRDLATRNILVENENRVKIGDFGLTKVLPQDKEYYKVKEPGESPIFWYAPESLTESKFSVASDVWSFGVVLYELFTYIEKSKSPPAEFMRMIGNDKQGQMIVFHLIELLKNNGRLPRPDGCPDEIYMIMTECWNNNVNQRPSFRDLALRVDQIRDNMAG
Structure (SMILES),inhibition [1],inhibition [2],inhibition [3],inhibition [4],inhibition [5],inhibition [6],inhibition [7],inhibition [8],inhibition [9],inhibition [10],inhibition [11],inhibition [12],inhibition [13],inhibition [14],inhibition [15],inhibition [16],inhibition [17],inhibition [18],inhibition [19],inhibition [20]
NS(=O)(=O)c1ccc(N/N=C2\C(=O)Nc3ccc(C(=O)NCCc4c[nH]cn4)cc32)cc1,17.2%,9.6%,25%,5.24%,17.3%,6.5%,32%,6.49%,2.5%,1.78%,3.56%,5.75%,0.16%,2.27%,2.46%,0.03%,3.43%,12.9%,43.3%,5.68%
COc1cc2ncn(-c3cc(OCc4ccccc4C(F)(F)F)c(C(N)=O)s3)c2cc1OC,9.2%,8.32%,29.2%,–,-2.72%,-1.5%,2.13%,4.32%,3.34%,-3.84%,-0.36%,1.72%,2.62%,1.67%,1.84%,-6.46%,-2.61%,21.7%,68.9%,–
CCn1c(-c2nonc2N)nc2cncc(C(=O)N3CCNCC3)c21,2.87%,6.76%,9.25%,8.86%,9.25%,10.5%,9.41%,4.06%,6.22%,2.63%,2.09%,4.28%,4.72%,4.03%,2.86%,-0.41%,-0.7%,3.99%,9.13%,7.95%
CCn1c(-c2nonc2N)nc2c(C#CC(C)(C)O)nc(OC[C@@H](N)c3ccccc3)cc21,2.07%,5.84%,11.9%,1.67%,1.05%,-0.22%,-0.5%,0.45%,1.06%,0.21%,0.95%,-3.77%,2.1%,0.33%,6.32%,1.24%,4.39%,35.1%,71.2%,-1.3%
COc1cc(C=NNc2ncnc3c2cnn3-c2ccccc2)ccc1O,47.5%,8.92%,41.6%,1.72%,3.81%,3.42%,2.58%,3.25%,2.41%,1.47%,4.53%,2.76%,3.21%,1.26%,8.82%,-0.33%,4.39%,12.4%,49.6%,15%
Cc1nnc(-c2ccc(C)c(-c3ccc(C(=O)Nc4cccc(C#N)c4)cc3)c2)o1,3.47%,4.32%,5.14%,1.24%,0.79%,4.34%,3.89%,-0.6%,1.65%,0.98%,0.58%,1.77%,6.74%,-0.14%,-0.34%,-1.17%,1.29%,3.3%,7.82%,5.68%
Nc1ncnc2occ(-c3ccc(NC(=O)Nc4cc(C(F)(F)F)cc(C(F)(F)F)c4)cc3)c12,10.3%,6.07%,27.1%,1.24%,7.12%,-4.81%,6.05%,5.56%,2.23%,1.65%,11.2%,-0.74%,–,0.74%,1.44%,0.06%,0.78%,46.7%,68.2%,29%
CCCN1CCC(Oc2cc(Nc3nc(Nc4cccc(F)c4C(N)=O)c4cc[nH]c4n3)c(OC)cc2Cl)CC1,3.01%,4.1%,7.31%,57.2%,91.8%,64%,88%,4.74%,37.6%,0.65%,1.18%,-1.95%,-2.49%,0.96%,1.42%,0.62%,1.56%,9.18%,18.5%,-0.76%
CCc1cccc(NC(=O)Nc2ccc(Oc3ccc4nc(NC(=O)OC)[nH]c4c3)cc2)c1,4.72%,4.76%,7.28%,5.04%,2.45%,-2.61%,0.47%,2.05%,3.39%,0.3%,1.87%,1.39%,1.27%,1.07%,4.62%,-1.05%,1.13%,–,–,87.5%
c1cnn2ncc(-c3ccnc(Nc4ccc5c(c4)OCCO5)n3)c2c1,8.63%,6.09%,16.8%,15%,56.6%,12.7%,58.5%,5.36%,15.2%,1.86%,5.82%,8.27%,19.7%,2.1%,20.6%,1.94%,46%,9.54%,37.4%,95%
COc1cc2c(cc1Nc1nc(N3CCc4ccccc43)c3cc[nH]c3n1)N(C(=O)CN(C)C)CC2,1.51%,5.42%,10%,103%,98.4%,93%,91%,72.3%,90.3%,0.83%,1.52%,-0.01%,-3.36%,1.69%,0.18%,0.19%,0.18%,1.11%,0.21%,3.11%
O=C1NC(=O)C(c2cccc(Cl)c2)=C1Nc1ccc(O)c(Cl)c1,2.24%,1.14%,3.34%,-1.68%,2.43%,4.11%,6.7%,1.1%,0.03%,0.25%,1.28%,2.54%,7.81%,0.65%,2.24%,3.49%,51.4%,3.41%,20.1%,-3.91%
NCc1ccc(-c2nc(-c3ccc(Cl)c(O)c3)c(-c3ccncc3)[nH]2)cc1,31.8%,12.9%,55.1%,-0.62%,-0.25%,0.74%,2.07%,-0.06%,-1.54%,0.2%,1.29%,-0.11%,2.34%,0.65%,0.75%,1.4%,1.41%,69.2%,74.8%,0.79%
CCn1c(-c2nonc2N)nc2c(N3CCCC3)nccc21,0.7%,-0.01%,2.43%,0.23%,2.72%,1.98%,-1.23%,-2.24%,-0.91%,0.23%,-0.14%,–,-2.79%,-0.66%,-1.59%,-0.2%,2.23%,1.32%,6.67%,-1.56%
